Assay [1] in a line: qHTS assay to identify small molecule antagonists of the thyroid receptor (TR) signaling pathway - cell viability counter screen (AID 743064). Further: nearly all actives have a fitted effect of over 50% in size. The method, boiled down: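 In-well cytotoxicity read by CellTiter-Fluor (30 min, 37 C) following 23.5 h exposure of GH3 cells bearing a TRE-luciferase sensor. Compounds were added alongside 1 nM (final) T3 to drive TR transactivation.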
In general terms: Quantitative high-throughput screening tests each substance at several concentrations.

The nature of assay [2]: qHTS assay to identify small molecule antagonists of the estrogen receptor alpha (ER-alpha) signaling pathway - cell viability counter screen (AID 743074; calls by dose curve;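 further: HEK293 cells carrying ER-alpha-UAS-bla reporter stimulated with 17beta-estradiol; nearly all actives have a fitted effect of over 45% in size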).
Assay [3] can be described thus: qHTS assay to identify small molecule antagonists of the estrogen receptor alpha (ER-alpha) signaling pathway using the BG1 cell line - cell viability counter screen (AID 743081).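 Further: compound given together with 17beta-estradiol as the ER stimulus; nearly all actives have a fitted effect of over 45% in size.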
A further assay has as its target Aromatase (Homo sapiens) (UniProt P11511). Kind of assay: qHTS assay to identify aromatase inhibitors (AID 743083). Further: nearly all actives have a fitted effect of over 55% in size. Further: potency means the concentration at half of the fitted maximal effect.
A short description of assay [4]: qHTS assay to identify aromatase inhibitors - cell viability counter screen (AID 743084).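 Further: cells stimulated with testosterone during compound exposure; nearly all actives have a fitted effect of over 55% in size.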
For assay [5], the target named is Aryl hydrocarbon receptor (Homo sapiens) (UniProt P35869). Kind of assay: qHTS assay to identify small molecule that activate the aryl hydrocarbon receptor (AhR) signaling pathway (AID 743085).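 Further: HG2L7.5c1 human HepG2 liver cells with stably integrated DRE-driven firefly reporter; nearly all actives have a fitted effect of over 15% in size.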 Summed up: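 Luminescence (ONE-Glo) from a dioxin-responsive-element luciferase reporter in HG2L7.5c1 HepG2 cells after 24 hr compound exposure at 37C; viability measured by CellTiter-Fluor fluorescence beforehand.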

The nature of assay [6]: qHTS assay to identify small molecule that activate the aryl hydrocarbon receptor (AhR) signaling pathway - cell viability counter screen (AID 743086). Further: nearly all actives have a fitted effect of over 45% in size. The method, boiled down: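 Cytotoxicity counter screen: CellTiter-Fluor signal (30 min, 37 C) in 4000 HepG2 cells/well carrying the DRE-luciferase reporter, following 24 h compound exposure at 37 C.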
Assay [7] concerns the target Peroxisome proliferator-activated receptor gamma (Homo sapiens) (UniProt P37231). The assay can be described thus: qHTS assay to identify small molecule agonists of the peroxisome proliferator-activated receptor gamma (PPARg) signaling pathway (AID 743094; active means well fitted activation curve with a large enough effect in the signal ratio in the repeat runs, not every such curve was filed as active; inconclusive means weak or mixed curves, or effect the other way; inactive means no such curve, though single readings can be large or run the other way; the % refers to the signal ratio). Summed up:
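Following 5 h plating at 37C, PPARg-bla HEK293H cells receive compound or DMSO for 17 h; fluorescence intensity is recorded after LiveBLAzer B/G loading for 1 h at room temperature.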

Assay [8] has the same target. The assay can be described thus: qHTS assay to identify small molecule antagonists of the peroxisome proliferator-activated receptor gamma (PPARg) signaling pathway (AID 743191; calls by dose curve; further: nearly all actives have a fitted effect of over 30% in size). Summed up: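 Beta-lactamase reporter under UAS control in HEK293H PPARg-bla cells; compound treatment 17 h at 37C. Read-out: fluorescence intensity after 1 h room-temperature incubation with LiveBLAzer B/G FRET substrate.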

The nature of assay [9]: qHTS assay to identify small molecule antagonists of the peroxisome proliferator-activated receptor gamma (PPARg) signaling pathway - cell viability counter screen (AID 743194). Further: nearly all actives have a fitted effect of over 55% in size. Further: potency means the concentration at half of the fitted maximal effect. As to conditions: Potency: co-treated with 50 nM rosiglitazone unless noted. The method, boiled down: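 Viability was measured as CellTiter-Glo luminescence in GeneBLAzer PPARg UAS-bla HEK293H cells. These cells had been exposed 17 h at 37 C to compounds together with rosiglitazone at 50 nM final, with the beta-lactamase readout taken in the same wells.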

Assay [10] can be described thus: qHTS assay for small molecule agonists of the antioxidant response element (ARE) signaling pathway - cell viability counter screen (AID 743203; calls by dose curve; further: nearly all actives have a fitted effect of over 55% in size; further: potency means the concentration at half of the fitted maximal effect). The method, boiled down:
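Compounds in DMSO were pinned onto ARE-bla HepG2 cells plated 5 hrs earlier at 2,000 cells/well. Sixteen hours later at 37C/5% CO2, CellTiter-Glo was added and luminescence measured after 30 min at room temperature.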

A short description of assay [11]: qHTS assay to identify small molecule antagonists of the thyroid receptor (TR) signaling pathway (AID 743065). Further: nearly all actives have a fitted effect of over 55% in size. Further: potency means the concentration at half of the fitted maximal effect. The method, boiled down: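 Antagonism measured as loss of luciferase signal in GH3 cells stably carrying a TRE-luciferase reporter, co-treated with compound and T3 (1 nM final) for 23.5 h at 37 C. Viability was read in the same well by CellTiter-Fluor.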

Assay [12] deals with thyroid hormone receptor (rat, GH3 cells). Kind of assay: qHTS assay to identify small molecule agonists of the thyroid receptor (TR) signaling pathway (AID 743066; calls by dose curve).
Assay [13] concerns the target Estrogen receptor (Homo sapiens) (UniProt P03372). The assay can be described thus: qHTS assay to identify small molecule antagonists of the estrogen receptor alpha (ER-alpha) signaling pathway (AID 743069; active means well fitted curve in the direction sought with a large enough effect in the signal ratio in the repeat runs, not every such curve was filed as active; inconclusive means weak or mixed curves, or effect the other way; inactive means no such curve, though single readings can be large or run the other way; the % refers to the signal ratio; further: potency means the concentration at half of the fitted maximal effect). Summed up:
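ER-alpha-UAS-bla GripTite HEK293 line; 2% charcoal-stripped FBS overnight; plated, 4 hr 37C/5% CO2; cpd in DMSO + 17beta-estradiol, 18 hr 37C; LiveBLAzer B/G FRET substrate 2 hr RT; fluorescence intensity.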

Assay [14] can be described thus: qHTS assay to identify small molecule antagonists of the estrogen receptor alpha (ER-alpha) signaling pathway using the BG1 cell line (AID 743080; calls by dose curve;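 further: BG1 cells stimulated with 17beta-estradiol alongside compound; nearly all actives have a fitted effect of over 25% in size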; further: potency means the concentration at half of the fitted maximal effect). Summed up: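 BG1-Luc-4E2 cells (endogenous full-length ER-alpha, stable 4×ERE-luciferase) were starved 5 days in phenol-red-free medium with 10% charcoal-stripped FBS, plated 24 h, then given compound plus 17beta-estradiol for 21.5 h at 37 C; ONE-Glo luminescence read after 30 min.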

A short description of assay [15]: qHTS assay for small molecule activators of the heat shock response signaling pathway - cell viability counter screen (AID 743209). Further: nearly all actives have a fitted effect of over 50% in size. Summed up:
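Counter screen for cytotoxicity in HeLa HSE-bla reporter cells. Treatment was 5 h at 37 C; viability was detected by luminescent ATP assay (CellTiter-Glo) in the same wells as the beta-lactamase read.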

Assay [16] is described as follows: qHTS assay for small molecule activators of the heat shock response signaling pathway (AID 743210; active means well fitted activation curve with a large enough effect in the signal ratio in the repeat runs, with a control signal flat, not every such curve was filed as active; inconclusive means weak or mixed curves; the % refers to the signal ratio;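 further: HeLa cells with beta-lactamase reporter driven by heat shock elements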). Summed up:
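HeLa HSE-bla cells, overnight plating; cpd in DMSO 5 h, 37 C; LiveBLAzer B/G FRET substrate 2.5 h RT; fluorescence intensity read.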

Assay [17] deals with Estrogen receptor (Homo sapiens) (UniProt P03372). The assay can be described thus: qHTS assay to identify small molecule agonists of the estrogen receptor alpha (ER-alpha) signaling pathway (AID 743075; calls by dose curve;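 further: HEK293 GripTite cells with ER-alpha and UAS-driven beta-lactamase reporter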; further: potency means the concentration at half of the fitted maximal effect).
For assay [18] the target is unchanged. The assay can be described thus: qHTS assay to identify small molecule agonists of the estrogen receptor alpha (ER-alpha) signaling pathway using the BG1 cell line (AID 743079). Further: nearly all actives have a fitted effect of over 20% in size. Further: potency means the concentration at half of the fitted maximal effect. As to conditions: BG1Luc4E2 cells, ERE-luciferase agonist, 22 h; activation: at 70.3 µM (top of the series).
Assay [19] can be described thus: qHTS assay for small molecule agonists of the antioxidant response element (ARE) signaling pathway (AID 743202; active means well fitted activation curve with a large enough effect in the signal ratio in the repeat runs, not every such curve was filed as active; inconclusive means weak or mixed curves, or effect the other way; inactive means no such curve, though single readings can be large or run the other way; the % refers to the signal ratio; further: potency means the concentration at half of the fitted maximal effect). The method, boiled down:
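Quantitative high-throughput format in HepG2 cells bearing an integrated ARE-beta-lactamase reporter. Compound exposure lasted 16 h at 37 C, and fluorescence was read 2 h after adding LiveBLAzer B/G substrate at room temperature.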

Each structure is given as a SMILES string. The source made the active and inactive calls. Unless noted, the call rests on the fitted dose curve; in most records, active means well fitted curve in the direction sought with a large enough effect in the repeat runs; inconclusive means weak or mixed curves; inactive means no such curve, though single readings can be large; an effect the other way counts as inactive or inconclusive.

Sequence of Peroxisome proliferator-activated receptor gamma (Homo sapiens) (P37231 whole entry, looked up): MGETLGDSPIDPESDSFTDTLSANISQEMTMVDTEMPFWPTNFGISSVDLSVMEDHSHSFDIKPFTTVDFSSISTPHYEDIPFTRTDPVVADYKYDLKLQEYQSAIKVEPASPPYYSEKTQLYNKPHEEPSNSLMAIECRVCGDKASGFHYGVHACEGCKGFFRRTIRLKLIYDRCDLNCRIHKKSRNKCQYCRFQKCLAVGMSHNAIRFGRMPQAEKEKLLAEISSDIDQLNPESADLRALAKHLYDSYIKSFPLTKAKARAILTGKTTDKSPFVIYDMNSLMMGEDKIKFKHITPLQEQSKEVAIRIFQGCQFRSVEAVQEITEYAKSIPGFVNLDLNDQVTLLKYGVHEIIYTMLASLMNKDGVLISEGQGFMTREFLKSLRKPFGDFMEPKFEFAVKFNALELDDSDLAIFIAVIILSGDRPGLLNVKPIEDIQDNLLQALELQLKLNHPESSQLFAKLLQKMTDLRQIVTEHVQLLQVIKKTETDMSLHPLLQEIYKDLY
Sequence of Estrogen receptor (Homo sapiens) (P03372 whole entry, looked up): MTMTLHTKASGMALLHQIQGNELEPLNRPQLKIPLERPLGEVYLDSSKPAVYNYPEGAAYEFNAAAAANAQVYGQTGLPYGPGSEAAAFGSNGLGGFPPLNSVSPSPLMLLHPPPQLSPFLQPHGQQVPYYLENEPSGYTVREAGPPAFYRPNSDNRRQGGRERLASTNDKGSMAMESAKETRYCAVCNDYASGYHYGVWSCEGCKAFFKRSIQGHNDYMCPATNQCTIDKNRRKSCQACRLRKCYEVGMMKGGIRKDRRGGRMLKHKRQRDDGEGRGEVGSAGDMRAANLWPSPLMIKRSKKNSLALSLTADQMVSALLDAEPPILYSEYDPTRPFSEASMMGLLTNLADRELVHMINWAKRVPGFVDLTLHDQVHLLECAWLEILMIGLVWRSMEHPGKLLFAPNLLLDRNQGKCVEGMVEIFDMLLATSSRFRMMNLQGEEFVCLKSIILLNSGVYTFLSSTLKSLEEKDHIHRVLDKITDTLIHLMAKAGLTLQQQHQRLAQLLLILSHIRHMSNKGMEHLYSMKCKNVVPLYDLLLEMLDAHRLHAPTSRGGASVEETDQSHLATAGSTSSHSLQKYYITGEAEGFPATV
Sequence of Aromatase (Homo sapiens) (P11511 whole entry, looked up): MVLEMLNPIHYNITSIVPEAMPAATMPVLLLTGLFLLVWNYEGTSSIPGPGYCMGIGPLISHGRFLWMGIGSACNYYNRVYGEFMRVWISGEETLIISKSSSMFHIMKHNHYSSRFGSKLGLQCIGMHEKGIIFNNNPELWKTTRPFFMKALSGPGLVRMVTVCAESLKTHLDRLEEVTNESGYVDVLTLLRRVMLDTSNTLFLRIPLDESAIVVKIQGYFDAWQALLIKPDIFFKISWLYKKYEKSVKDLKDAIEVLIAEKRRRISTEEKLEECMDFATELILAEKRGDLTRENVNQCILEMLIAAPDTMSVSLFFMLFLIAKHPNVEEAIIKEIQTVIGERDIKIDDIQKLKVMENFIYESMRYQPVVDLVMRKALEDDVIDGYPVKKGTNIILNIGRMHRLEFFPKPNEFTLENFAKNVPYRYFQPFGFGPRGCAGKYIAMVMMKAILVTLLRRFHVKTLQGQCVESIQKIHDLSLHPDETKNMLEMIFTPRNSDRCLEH
Sequence of Aryl hydrocarbon receptor (Homo sapiens) (P35869 whole entry, looked up): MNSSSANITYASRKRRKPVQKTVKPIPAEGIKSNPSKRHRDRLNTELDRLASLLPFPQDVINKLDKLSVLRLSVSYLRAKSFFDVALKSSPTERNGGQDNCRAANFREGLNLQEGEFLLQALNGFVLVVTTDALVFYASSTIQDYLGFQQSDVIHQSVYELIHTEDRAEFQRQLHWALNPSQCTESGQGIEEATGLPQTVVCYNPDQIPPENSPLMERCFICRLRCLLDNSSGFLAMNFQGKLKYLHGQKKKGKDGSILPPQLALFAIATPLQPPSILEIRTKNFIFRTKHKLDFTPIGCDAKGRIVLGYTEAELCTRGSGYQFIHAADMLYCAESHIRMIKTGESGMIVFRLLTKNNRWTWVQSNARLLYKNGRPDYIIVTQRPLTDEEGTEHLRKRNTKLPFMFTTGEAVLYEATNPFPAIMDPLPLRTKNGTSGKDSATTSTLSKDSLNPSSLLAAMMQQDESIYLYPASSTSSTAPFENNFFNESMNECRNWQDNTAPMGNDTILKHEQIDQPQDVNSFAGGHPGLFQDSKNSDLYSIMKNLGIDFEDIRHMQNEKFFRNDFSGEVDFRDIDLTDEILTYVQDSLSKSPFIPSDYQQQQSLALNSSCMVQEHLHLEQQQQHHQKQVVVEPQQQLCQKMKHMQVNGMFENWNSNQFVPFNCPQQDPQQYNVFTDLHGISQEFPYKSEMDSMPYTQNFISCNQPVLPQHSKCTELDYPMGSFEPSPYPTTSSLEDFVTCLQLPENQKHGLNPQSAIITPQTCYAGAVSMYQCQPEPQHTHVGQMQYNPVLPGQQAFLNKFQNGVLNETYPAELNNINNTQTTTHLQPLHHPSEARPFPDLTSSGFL

`COc1ccc2c3c1O[C@H]1[C@H](O)CC[C@H]4[C@@H](C2)N(C)CC[C@@]341`: the Potency entry (in assay [1]; in [2]; in assay [3]; with Aromatase (Homo sapiens); in [4]; in [5]) was “inactive” each time. For the same compound, the Potency entry in assay [6], in assay [7], in assay [8], in [9] and in assay [10] was “inactive” in each case.
As to `COP(=O)(OC)O/C(=C\Cl)c1cc(Cl)c(Cl)cc1Cl`, the Potency in assay [11] was 27.3 µM (active); in [13] it was 24.5 µM [inconclusive] (active); in [14], 68.6 µM (active); with Aromatase (Homo sapiens) it was 30.6 µM (active). Further, the Potency entry in assay [12], in assay [3], in [5], in [6], in assay [15] and in assay [16] was “inactive” throughout.
For `COP(=S)(NC(C)C)Oc1ccc(C)cc1[N+](=O)[O-]` (configuration not stated), the Potency result in assay [11], in assay [12], in assay [2], in assay [3], in assay [4] and in assay [6] was “inactive” throughout. Moreover, the Potency entry in assay [9], in [19], in assay [10], in assay [15] and in [16] was “inactive” throughout. For the same compound, the results for the Potency in assay [17], in assay [18] and in [14] were 5.49 µM [inconclusive] (active), 1.93 µM (active) and 38.6 µM (active), respectively.
Turning to `Clc1cc(Cl)c(-c2cc(Cl)c(Cl)cc2Cl)cc1Cl`, the Potency result (in assay [12]; in assay [2]; in assay [3]; in the assay with Aromatase (Homo sapiens); in [4]; in assay [5]) was “inactive” throughout. The Potency entry in [6], in [7], in assay [9], in assay [19], in assay [15] and in assay [16] was “inactive” in each case.
As to `Cc1ccc([N+](=O)[O-])[c]2c1[O][Hg]2`, the Potency is 2.98 µM (active) in [9] and 4.22 µM (active) in assay [10].
For the compound `CCN(CC)C(=O)N[C@@H]1C=C2c3cccc4[nH]cc(c34)C[C@@H]2N(C)C1`, the Potency result in assay [12], in assay [13], in assay [2], in assay [17], in [18] and in assay [3] was “inactive” throughout. Moreover, the Potency entry in [4], in [6], in assay [7], in [8], in [9] and in [19] was “inactive” each time. Besides, the Potency result in assay [10], in [15] and in assay [16] was “inactive” each time.
`CC[N+]1(CC)CCC(OC(=O)C(O)(c2ccccc2)c2ccccc2)C1` (configuration not stated): the Potency result in assay [9], in assay [19], in [10], in [15] and in assay [16] was “inactive” throughout.
Regarding `CC#C[C@]1(O)CC[C@H]2[C@@H]3C[C@H](C)C4=CC(=O)CC[C@]4(C)[C@H]3CC[C@@]21C`, the Potency entry in [9], in [10] and in [15] was “inactive” in each case. The Potency in assay [19] was 23.7 µM (active).
As for `C[C@H]1[C@H](c2ccc(Cl)cc2)SC(=O)N1C(=O)NC1CCCCC1`, the Potency in assay [11] and in assay [14] was 61.1 µM (active) each time. For the same compound, the Potency entry in assay [2], in [17], in assay [3], in [4], in [5] and in assay [6] was “inactive” in each case. The Potency result in [7], in assay [9] and in assay [10] was “inactive” throughout.
For the compound `CCCCCCCc1ccc(O)cc1`, the Potency entry in assay [12], in [13], in assay [2], in [17], in assay [14] and in [3] was “inactive” in each case. Moreover, the Potency entry in [5], in [6], in assay [7] and in [16] was “inactive” throughout. In addition, the Potency in [18] is 24.3 µM (active).
Consider `O=c1[nH]c2cc(Cl)ccc2n1C1CCNCC1`, for which the Potency entry in assay [8] and in assay [9] was “inactive” each time.

(Values after PubChem BioAssay (Tox21).)
